EBV gp42 block: blocks Epstein-Barr virus glycoprotein 42 binding; inhibition, % (tested at 21.74 µM); Q1HVG2; AID 1085; Fluorescence polarization binding assay, mP read-out; actives 0.42% (n = 220,000); in the data active means inhibition above about 50%
Target sequence (Q1HVG2 whole entry, looked up): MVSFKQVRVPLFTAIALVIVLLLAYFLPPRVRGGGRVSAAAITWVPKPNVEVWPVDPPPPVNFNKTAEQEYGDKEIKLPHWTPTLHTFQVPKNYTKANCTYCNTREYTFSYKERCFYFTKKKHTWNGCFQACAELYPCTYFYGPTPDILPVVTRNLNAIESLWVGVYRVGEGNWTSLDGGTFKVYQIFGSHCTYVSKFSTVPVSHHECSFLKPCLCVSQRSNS
TNF necrop inh: inhibitors of TNF-alpha induced necroptosis in Jurkat FADD-/- cells | Jurkat FADD-/- TNF necroptosis rescue, ATP luminescence, 24 h; 0 = TNF only, 100 = no-TNF cells | activation (protection from cell death), % at 10 µM | AID 463075 | actives 0.068% (n = 220,000);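 active means activation, meaning protection from cell death, of at least 50% relative to plate controls; inactive means activation below 50%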;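 further: necroptosis triggered by 40 ng/mL TNF-alpha added together with compound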
eIF4E 4G PPI: eIF4E/eIF4G interaction inhibition in translation initiation | TR-FRET eIF4E-eIF4GI(517-606) binding, 2 h | inhibition, % at 21.7 µM | AID 782 | actives 0.37% (n = 220,000) | P63073+Q04637;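 active means inhibition above about 30%, limit read from the data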;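 further: 0% = full FRET control wells and 100% = background wells lacking eIF4GI fragment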
zVAD death inh: L929 zVAD cell death inhibition; L929 zVAD necroptosis rescue, ATP luminescence, 24 h; with zVAD 60 µM; viability rescue, % at 10 µM; actives 0.38% (n = 220,000); AID 1377;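 active means activation, scaled between plate controls, above about 75%, limit read from the data; inactive means activation under that limit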;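 further: 0% = zVAD with DMSO and 100% = DMSO alone without zVAD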
* = called active by the depositor; x = no result shown; [ ] = remark or other dose. This is a sample that favours compounds with a hit; in the whole collection about 1.2% have one here.

SMILES	EBV gp42 block	TNF necrop inh	eIF4E 4G PPI	zVAD death inh
COc1c(Cl)cc(-c2noc(C)c2C(=O)NC(C)C)cc1Cl	-9	1	42*	x
COC(=O)c1ccccc1NC(=O)Nc1ncccc1C	64*	-1	4	1
Cc1cc(NC(=O)c2noc3c2CCCC3)nn1Cc1ccc(Cl)cc1	-10	-1	-11	82*
Cc1ccc([N+](=O)[O-])cc1-c1ccc2cccc(C)c2n1	-15	-1	71*[fluorescence artefact?]	1
O=[N+]([O-])c1ccc(/C=C/c2nc3ccc([N+](=O)[O-])cc3[nH]2)cc1	113*	-5	-10	41
N#C/C(=C/c1ccc(N2CCCCC2)cc1)c1cccc(F)c1	-16	4	18	2
N#Cc1c(C#N)c(O)c2ccccc2c1O	68*	-7	-1	1
Cn1nc(C(C)(C)C)cc1NC(=O)Nc1ccc(F)cc1F	4	3	3	9
Cc1cccc(NC(=O)CSc2nnnn2C)n1	75*	0	-4	0
Cc1ccc(NC(=S)N2CCCCC2)cc1C	-21	3	-1	1
CCOC(=O)c1c(NC(=O)CSc2nnnn2-c2ccc(OC)cc2)sc(C)c1C	-27	-2	30*	0
c1ccc(CCn2nnnc2CN2CCCc3ccccc32)cc1	11	-4	-5	0
COCC(C)n1c(C)cc(C(=O)CSc2ncccn2)c1C (stereo unspecified)	0	1	-6	0
CCOC(=O)c1cc(-c2ccc(N3CCOCC3)cc2)nn1-c1ccccc1C(=O)O	32	4	38*	1
COc1cc(/C=C/C(=O)N2CCCc3ccccc32)cc(OC)c1OC	-15	-1	6	2
COc1cc(CN(C(=O)c2ccco2)c2ccc(C)cc2)ccc1O	-14	-3	37*[fluorescence artefact?]	0
O=C1CCN2C=Nc3cccc4ccc1c2c34	137*	-3	4	20
CC(=O)Nc1ccc(N2CCCCC2)c(C(=O)Nc2cccc(C)c2)c1	-17	2	43*	0
O=C1C2C3C=CC(C4CC34)C2C(=O)N1Cc1ccco1 (stereo unspecified)	-16	5	15	0
COc1ccc2c(Cl)c(C(=O)N/N=C/c3ccc4c(c3)OCO4)sc2c1	-14	-8	-42	2
Cc1ccc(S(=O)(=O)/N=C2/C=C(Sc3ncn[nH]3)C(=O)c3ccccc32)cc1	5	0	34*[fluorescence artefact?]	2
Cn1cccc1/C=C1\SC(=S)N(NC(=O)c2ccccc2Cl)C1=O	-173	1	9	1
Cc1ncc([N+](=O)[O-])n1Cc1cccc2ccccc12	66*	0	7	1
CCOC(=O)/C(=N\Nc1ccc(Cl)cc1)Sc1nnc(-c2ccc(OC)cc2)n1C	4	0	7	1
Cc1ccc(-c2nn(-c3ccccc3)cc2/C=C2\SC(=S)N(CC(=O)O)C2=O)cc1	22	1	10	1
SMILES	EBV gp42 block	TNF necrop inh	eIF4E 4G PPI	zVAD death inh
CN1C(=O)C(CCC(=O)O)NC1=S (stereo unspecified)	1	0	7	-1
CCN(CC)S(=O)(=O)c1ccc(NC(=O)c2cc(C(=O)OC)cc([N+](=O)[O-])c2)cc1	-20	2	33*	0
CC1CCCCN1C(=O)CCS(=O)(=O)c1cccc2nonc12 (stereo unspecified)	-6	-1	0	8
CCc1c(C)sc(NC(=O)C2CCCCC2C(=O)O)c1C(N)=O (stereo unspecified)	-14	-2	55*	0
CCN(CC)c1ccc(S(=O)(=O)N(CC)CC)cc1NC(=O)c1cccnc1	-15	1	2	0
c1ccc2c(c1)CCCN2Cc1nnnn1CC1CCCO1 (stereo unspecified)	71*	-2	6	0
COc1ccc(-c2onc3ccc(Cl)cc23)cc1OC	x	-6	x	75*
Oc1oc(-c2ccccc2)nc1C=Nc1cccc2ccccc12	75*	-1	-3	0
Cc1c(Cl)cccc1NS(=O)(=O)c1ccc2c(c1)C1C=CCC1C(c1ccc(C(=O)O)cc1)N2 (stereo unspecified)	79*	-1	50*	0
Cn1cnnc1SCc1ccc(C(=O)O)cc1	-8	-1	-2	1
O=C(OCC(=O)N1c2ccccc2Sc2ccccc21)c1ccc[n+]([O-])c1	-17	-1	-1	3
O=C(Cn1nnc(-c2ccc(Cl)cc2)n1)NCCC1=CCCCC1	-6	-2	4	1
CCOC(=O)C1(Cc2ccc(OC)cc2)CCN(C(=O)[C@@H]2CCCN2C(C)=O)CC1	-3	1	-1	0
Cc1ccc(-c2cc(-c3ccc(Cl)cc3)c(C#N)c(N)n2)o1	7	-5	72*[fluorescence artefact?]	0
Cc1cccc(Nc2n[nH]c(=S)s2)c1C	-6	-1	58*	2
Cc1c(Br)cccc1NC(=O)c1sccc1-n1cccc1	-11	1	-7	1
CCN(CC)CC(=O)Nc1scc2c1c(=O)oc1ccccc12	-8	5	-4	49
O=C(NC1CCCCCCC1)C1CCN(S(=O)(=O)N2CCCC2)CC1	-2	3	58*	8
CCc1c(C)sc(NC(=O)OC)c1C(N)=O	-13	-4	3	0
Cc1cc(=O)oc2c(CN3CCC(C)CC3)c(O)c(Cl)cc12	72*	0	-5	-1
Cc1nc2ccccc2c(=O)n1/N=C/C=C/c1ccccc1	-4	-1	-1	0
CC1=CCC(C(=O)O)C(C(=O)Nc2ccc(-c3nc4ccc(C)cc4s3)cc2)C1 (stereo unspecified)	-10	1	80*	-1
COc1ccc(CNC(=O)c2ccc(CS(=O)(=O)Cc3ccccc3F)o2)cc1	-11	1	-2	1
CC(C)N1CCN(Cc2ccc(-c3ccccc3Cl)o2)CC1CCO (stereo unspecified)	3	3	-3	1
O=C1OC(c2cccs2)=N/C1=C/c1ccc(-c2cccc(C(=O)O)c2)o1	-60	-2	36*	2
SMILES	EBV gp42 block	TNF necrop inh	eIF4E 4G PPI	zVAD death inh
O=C(CCN1C(=O)C2C3C=CC(C3)C2C1=O)Nc1ccccn1 (stereo unspecified)	-5	1	47*	1
c1ccc2c(c1)Nc1nccnc1S2	11	22	-1	85*
Oc1c(C(c2cccs2)N2CCN(c3ccccc3)CC2)ccc2cccnc12 (stereo unspecified)	-2	-21	36*[fluorescence artefact?]	3
Cc1ccc(/C=C/C(=O)O)cc1S(=O)(=O)NCc1ccco1	-11	0	-3	15
Cc1ccc(S(=O)(=O)C(C#N)c2nc3ccccc3nc2N2CCCC2)cc1 (stereo unspecified)	91*	-5	-2	0
O=C(NCCc1ccncc1)c1ccccc1F	-1	-1	61*	0
